# Measured values from PubChem BioAssay (NCATS).
# Results filed as inconclusive are left out. Entries that show only a call come without a potency. The source made the active and inactive calls. Calls follow the shape of the dose curve; as a rule, active = well fitted inhibition curve with a large enough effect; inconclusive = small, poorly fitted or top-dose-only effect; inactive = flat fitted curve, though single readings scatter.
# Test system: astro (control astrocytes)
# Test: Drug repurposing screens with cells derived from glioblastoma tumor samples (AID 1345199); also: nearly all actives have a fitted effect of over 40% in size
# Settings: viability, ATP luminescence, 48 h; series mostly up to 45.9 µM
# Description: CD133+ cells were isolated from GBM patient biopsies and cultured as neurospheres. Neurospheres from four patients were used to screen the NCATS pharmaceutical collection (NPC) library of approved drugs and bioactive compounds. […] The neurospheres were incubated with drugs for 48 hours in 1536-well format, then assayed with an ATP content cell viability assay. […] These hits were cherry picked to confirm activity in the four original GBM lines screened plus three other slower growing GMB lines (unable to yield enough cells for a full primary screen). Variable activities of the confirmed primary hits in the different GBM patient lines were observed. The patient line 206 responded to the greatest number of compounds and line 923 responded to the least amount of active compounds.
# Potency is read from the fitted curve at half-maximal effect.
row,SMILES,Potency
1,Nc1ccncc1,inactive
2,C[C@]12CCC(=O)C(O)=C1CC[C@@H]1[C@@H]2CC[C@]2(C)C(=O)CC[C@@H]12,inactive
3,Clc1cccc(N2CCNCC2)c1,inactive
4,NCC(O)c1ccc(O)cc1 (stereo not given),inactive
5,CN(C)CCc1ccc(O)cc1,inactive
6,CC[N+]1(C)CCCC(OC(=O)C(O)(c2ccccc2)c2ccccc2)C1 (stereo not given),inactive
7,N[C@@H]1C[C@H]1c1ccccc1,inactive
8,CC1OC(C)OC(C)O1 (stereo not given),inactive
9,C=C1CC[C@@]2(O)[C@H]3Cc4ccc(O)c5c4[C@@]2(CCN3CC2CC2)[C@H]1O5,inactive
10,OCCOc1ccccc1,inactive
11,O=[N+]([O-])c1cc([As](=O)(O)O)ccc1O,inactive
12,CC1NCCOC1c1ccccc1 (stereo not given),inactive
13,NP(N)(=O)NC(=O)c1ccc(F)cc1,inactive
14,O=C(NC(O)C(Cl)(Cl)Cl)NC(O)C(Cl)(Cl)Cl (stereo not given),inactive
15,CCOP(=S)(OCC)Oc1cc(C)nc(C(C)C)n1,inactive
16,Cc1cccc(C)c1NC(=O)CN1CCCC1=O,inactive
17,CN1C[C@H](CNC(=O)OCc2ccccc2)C[C@@H]2c3cccc4c3c(cn4C)C[C@H]21,inactive
18,NCC(CC(=O)O)c1ccc(Cl)cc1 (stereo not given),inactive
19,CC(=O)[C@H]1CC[C@H]2[C@@H]3CC[C@H]4C[C@](C)(O)CC[C@]4(C)[C@H]3CC[C@]12C,inactive
20,FC(F)(F)c1cccc(C2=CCN(CCc3ccc4ccccc4c3)CC2)c1,inactive

row,SMILES,Potency
1,C=C1C[C@@H]2[C@H](CC[C@]3(C)C(=O)CC[C@@H]23)[C@@]2(C)C=CC(=O)C=C12,inactive
2,Oc1cc(Cl)ccc1Oc1ccc(Cl)cc1Cl,28.2 µM (active)
3,Cn1c(CCCC(=O)O)nc2cc(N(CCCl)CCCl)ccc21,inactive
4,C[C@H]1O[C@@H](O[C@H]2[C@@H](O)C[C@H](O[C@H]3[C@@H](O)C[C@H](O[C@H]4CC[C@@]5(C)[C@H](CC[C@@H]6[C@@H]5CC[C@]5(C)[C@@H](C7=CC(=O)OC7)CC[C@]65O)C4)O[C@@H]3C)O[C@@H]2C)C[C@H](O)[C@@H]1O,0.1 µM (active)
5,CCCN1CCC[C@@H]2Cc3nc(N)ncc3C[C@H]21,inactive
6,CCCN1CCC[C@@H]2Cc3[nH]ncc3C[C@H]21,inactive
7,C=CCN1CC[C@]23c4c5ccc(O)c4O[C@H]2C(=O)CC[C@@]3(O)[C@H]1C5,inactive
8,NCCc1cc(O)c(O)cc1O,inactive
9,COc1ccc(Cc2nccc3cc(OC)c(OC)cc23)cc1OC,10 µM (active)
10,CC(C)(N)Cc1ccc(Cl)cc1,inactive
11,O=C1CC[C@@]2(O)[C@H]3Cc4ccc(O)c5c4[C@@]2(CCN3CC2CC2)[C@H]1O5,inactive
12,N[C@@H](Cc1ccc(Oc2cc(I)c(O)c(I)c2)c(I)c1)C(=O)O,inactive
13,CC(C)CC(N(C)C)C1(c2ccc(Cl)cc2)CCC1 (stereo not given),inactive
14,C#CCOC(C(=O)OCCN(C)C)(c1ccccc1)c1ccccc1,inactive
15,Fc1ccc(C(OCCN2CCN(CCCc3ccccc3)CC2)c2ccc(F)cc2)cc1,22.4 µM (active)
16,Cc1cccc(C)c1NC1=NCCCS1,inactive
17,CCN(CC)CCN1C(=O)CN=C(c2ccccc2F)c2cc(Cl)ccc21,inactive
18,CC(C)(C)NCC(O)c1cc(Cl)c(N)c(Cl)c1 (stereo not given),inactive
19,c1ccc2c(c1)OCC(C1=NCCN1)O2 (stereo not given),15.8 µM (active)
20,Clc1ccc(CCC(Cn2ccnc2)Sc2c(Cl)cccc2Cl)cc1 (stereo not given),inactive
